Measured values: PubChem BioAssay (Tox21)
Unmarked numbers belong to inactive results. Records with an inconclusive call do not appear. A call without a number means that no potency is given here. Activity calls are given as the source filed them. Unless noted, the call rests on the fitted dose curve.

Experiments:
[1] = Nuclear factor erythroid 2-related factor 2/antioxidant responsive element (Nrf2/ARE) small molecule agonists: qHTS cell viability counter screen in human keratinocytes (AID 1919968; active means well fitted curve in the direction sought with a large enough effect in the repeat runs; an effect the other way counts as inactive or inconclusive; further: nearly all actives have a fitted effect of over 55% in size)
Procedure, shortened: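 KeratinoSens HaCaT cells, 1,500/well, preincubated 5 h, then exposed to compounds in DMSO for 23 h at 37 C/5% CO2. Viability read as CellTiter-Fluor fluorescence after 1 h, in the same wells as the ARE-luciferase read.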

[2] = Nuclear factor erythroid 2-related factor 2/antioxidant responsive element (Nrf2/ARE) small molecule agonists: luciferase reporter gene qHTS assay in human keratinocytes (AID 1919969); further: nearly all actives have a fitted effect of over 35% in size; further: potency means the concentration at half of the fitted maximal effect
[3] = molecular target: Gonadotropin-releasing hormone receptor (Homo sapiens) (UniProt P30968); assay: Human gonadotropin-releasing hormone receptor (GnRHR) small molecule agonists, calcium flux assay in GnRHR-HEK293 cells (AID 1920063); further: nearly all actives have a fitted effect of over 35% in size
Procedure, shortened: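 HEK293 cells stably expressing human GnRHR were dye-loaded for 1 h at 37 C. Compound was added in agonist mode and fluorescence (Ex/Em 480/540) recorded kinetically for 3 min. Fifteen concentrations, triplicates.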

[4] = molecular target: KiSS-1 receptor (Homo sapiens) (UniProt Q969F8); assay: Human kisspeptin (KISS1R) small molecule agonists, calcium flux assay in KISS1R-HEK293 cells (AID 1920064; active means well fitted curve in the direction sought with a large enough effect in the repeat runs; an effect the other way counts as inactive or inconclusive)
Procedure, shortened: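 HEK293 cells stably expressing human KISS1R were loaded with calcium dye for 1 h at 37 C, then given compound; fluorescence (Ex/Em 480/540) was read kinetically for 3 min. Fifteen concentrations, triplicate.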

[5] = G protein-coupled receptor (GPCR) small molecule agonists, calcium flux assay: HEK293 wild type cell line counter screen (AID 1920065)
Procedure, shortened: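 Wild-type HEK293 cells plated 18 h, loaded with calcium dye 1 h at 37 C, then compounds added in agonist mode (ATP as positive control). Kinetic fluorescence Ex/Em 480/540 recorded 3 min at 1 sec intervals; 15 concentrations, triplicate.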

[6] = p53 small molecule agonists, cell-based qHTS assay with rat liver microsomes: qHTS cell viability counter screen (AID 1963580); further: nearly all actives have a fitted effect of over 45% in size
Procedure, shortened: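 Viability is assessed in parallel with the p53 reporter read: HCT-116 p53RE-bla cells receive compounds plus rat microsomes and NADPH (0.5 mg/mL final apiece), incubate 16 h at 37 C, and then CellTiter-Glo luminescence is recorded.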

[7] = p53 small molecule agonists, cell-based qHTS assay: qHTS cell viability counter screen (AID 1963581); further: nearly all actives have a fitted effect of over 45% in size
Procedure, shortened: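 p53RE-bla HCT-116 cells, compounds added 5 h after plating and incubated 16 h at 37 C. Cytotoxicity measured in the same wells as intracellular ATP by CellTiter-Glo luminescence after 30 min at room temperature.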

[8] = molecular target: 5-hydroxytryptamine receptor 2A (Homo sapiens) (UniProt P28223); assay: 5-hydroxytryptamine receptor 2A (HTR2A) small molecule agonists, cell-based qHTS assay (AID 1963587); further: nearly all actives have a fitted effect of over 30% in size
Procedure, shortened: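 CHO cells stably expressing human HTR2A, plated 18 h, loaded with calcium dye 1 h at 37 C. Agonist mode: compounds added and intracellular calcium fluorescence recorded kinetically for 2 min at 1 sec intervals.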

[9] = molecular target: Muscarinic acetylcholine receptor M1 (Homo sapiens) (UniProt P11229); assay: Cholinergic receptor muscarinic 1 (CHRM1) small molecule antagonists, cell-based qHTS assay (AID 1963588); further: nearly all actives have a fitted effect of over 40% in size
Procedure, shortened: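 CHRM1-CHO calcium-flux assay, antagonist mode. Cells were seeded 18 h, dye-loaded 1 h at 37 C and given compound for 5 min at RT, then acetylcholine was added at 50nM. FDSS fluorescence was read 3 min; 15 concentrations, three runs.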

[10] = molecular target: Muscarinic acetylcholine receptor M1 (Homo sapiens) (UniProt P11229); assay: Cholinergic receptor muscarinic 1 (CHRM1) small molecule agonists, cell-based qHTS assay (AID 1963589); further: nearly all actives have a fitted effect of over 35% in size
Procedure, shortened: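 CHO cells stably expressing human CHRM1 were loaded with calcium dye for 1 h at 37 C, then compound was added in agonist mode. Intracellular calcium fluorescence was followed kinetically at 1 s intervals. Fifteen concentrations were tested in three independent runs.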

[11] = cAMP Responsive Elements (CRE) small molecule agonists, cell-based qHTS assay (AID 1963590)
Procedure, shortened: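 CRE-bla HEK 293T cells, 2,000/well in DMEM with 10% dialyzed FBS and 25 mM HEPES, pre-incubated 18 h at 37 C, then exposed to compound 3 h at 37 C. Beta-lactamase reporter read with LiveBLAzer B/G FRET substrate after 2 h at room temperature.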

[12] = cAMP Responsive Elements (CRE) small molecule antagonists, cell-based qHTS assay (AID 1963591; active means well fitted inhibition curve with a large enough effect in the signal ratio in the repeat runs, not every such curve was filed as active; the % refers to the signal ratio)
Procedure, shortened: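 CRE-bla HEK293T cells plated 18 h, then given compound plus NKH477 at 0.25 uM final for 3 h at 37C. Beta-lactamase reporter read with LiveBLAzer B/G FRET substrate after 2 h at room temperature.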

[13] = molecular target: Beta-2 adrenergic receptor (Homo sapiens) (UniProt P07550); assay: Adrenergic beta2 receptor (ADRB2) small molecule antagonists, cell-based qHTS assay (AID 1963592); further: series mostly up to about 92 µM; nearly all actives have a fitted effect of over 50% in size
Procedure, shortened: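 Cells (CHO, stable ADRB2 overexpression) incubated 18-20hr at 37C; compounds added from DMSO; agonist mix (1nM isoproterenol, 100uM IBMX, 25uM Ro-20-1724) added; 0.5hr RT; d2-cAMP and anti-cAMP-cryptate added; 1hr RT; 665/615 nm read.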

[14] = molecular target: D(2) dopamine receptor (Homo sapiens) (UniProt P14416); assay: Dopamine D2 receptor (DRD2) small molecule agonists, cell-based qHTS assay (AID 1963594); further: nearly all actives have a fitted effect of over 35% in size
Procedure, shortened: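 HEK293 cells stably expressing human DRD2, pre-treated with PDE inhibitor Ro20-1724 (0.1 mM final) and compound 10 min at room temperature, then stimulated with NKH477 (200nM […]) for 30 min. cAMP read by HTRF (665/620 nm).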

[15] = molecular target: D(2) dopamine receptor (Homo sapiens) (UniProt P14416); assay: Dopamine D2 receptor (DRD2) small molecule antagonists, cell-based qHTS assay (AID 1963595; active means well fitted inhibition curve with a large enough effect in the signal ratio in the repeat runs, with a control signal flat; the % refers to the signal ratio)
Procedure, shortened: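 Human DRD2 antagonist qHTS measuring cAMP by HTRF. The cells are exposed to compound for 10 min, then to NKH477 (200 nM) and quinpirole (12 nM) for 30 min at RT, with Ro20-1724 (0.1 mM) present throughout.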

[16] = molecular target: 5-hydroxytryptamine receptor 2A (Homo sapiens) (UniProt P28223); assay: 5-hydroxytryptamine receptor 2A (HTR2A) small molecule antagonists, cell-based qHTS assay (AID 1963586); further: nearly all actives have a fitted effect of over 45% in size
Procedure, shortened: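 Antagonist-mode intracellular calcium assay: DOI (4 nM) added after 5 min compound pre-incubation at room temperature to dye-loaded HTR2A-CHO cells. Fluorescence followed for 3 min, sampled every second.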

[17] = molecular target: Beta-2 adrenergic receptor (Homo sapiens) (UniProt P07550); assay: Adrenergic beta2 receptor (ADRB2) small molecule agonists, cell-based qHTS assay (AID 1963593);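 further: CHO cells stably overexpressing human ADRB2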
Procedure, shortened: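 CHO cells stably over-expressing ADRB2 were plated overnight at 37C, then dosed with compounds plus a stimulation mix containing 100uM IBMX and 25uM Ro-20-1724 for 0.5hr at room temperature. cAMP was measured by HTRF competition, 1hr.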

Beta-2 adrenergic receptor (Homo sapiens), sequence (P07550 whole entry, looked up): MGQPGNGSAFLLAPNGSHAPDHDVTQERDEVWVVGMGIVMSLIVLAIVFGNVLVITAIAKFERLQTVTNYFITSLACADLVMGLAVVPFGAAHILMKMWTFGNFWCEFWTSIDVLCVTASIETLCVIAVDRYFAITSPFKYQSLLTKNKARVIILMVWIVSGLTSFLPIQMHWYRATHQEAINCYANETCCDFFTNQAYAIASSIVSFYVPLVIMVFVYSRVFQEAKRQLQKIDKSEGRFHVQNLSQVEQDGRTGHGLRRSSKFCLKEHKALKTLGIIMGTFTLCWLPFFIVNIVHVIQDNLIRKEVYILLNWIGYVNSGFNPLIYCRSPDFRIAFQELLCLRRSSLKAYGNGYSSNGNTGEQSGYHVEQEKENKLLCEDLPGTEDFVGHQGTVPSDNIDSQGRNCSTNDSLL
Gonadotropin-releasing hormone receptor (Homo sapiens), sequence (P30968 whole entry, looked up): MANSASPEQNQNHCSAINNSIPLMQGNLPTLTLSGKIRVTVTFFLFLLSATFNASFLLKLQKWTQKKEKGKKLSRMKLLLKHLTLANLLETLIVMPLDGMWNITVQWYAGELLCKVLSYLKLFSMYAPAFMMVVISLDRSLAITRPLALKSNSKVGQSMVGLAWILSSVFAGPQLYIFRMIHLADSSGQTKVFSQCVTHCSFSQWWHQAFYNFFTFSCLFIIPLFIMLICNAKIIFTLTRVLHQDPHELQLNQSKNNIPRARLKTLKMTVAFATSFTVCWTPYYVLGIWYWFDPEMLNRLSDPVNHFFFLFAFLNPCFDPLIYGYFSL
D(2) dopamine receptor (Homo sapiens), sequence (P14416 whole entry, looked up): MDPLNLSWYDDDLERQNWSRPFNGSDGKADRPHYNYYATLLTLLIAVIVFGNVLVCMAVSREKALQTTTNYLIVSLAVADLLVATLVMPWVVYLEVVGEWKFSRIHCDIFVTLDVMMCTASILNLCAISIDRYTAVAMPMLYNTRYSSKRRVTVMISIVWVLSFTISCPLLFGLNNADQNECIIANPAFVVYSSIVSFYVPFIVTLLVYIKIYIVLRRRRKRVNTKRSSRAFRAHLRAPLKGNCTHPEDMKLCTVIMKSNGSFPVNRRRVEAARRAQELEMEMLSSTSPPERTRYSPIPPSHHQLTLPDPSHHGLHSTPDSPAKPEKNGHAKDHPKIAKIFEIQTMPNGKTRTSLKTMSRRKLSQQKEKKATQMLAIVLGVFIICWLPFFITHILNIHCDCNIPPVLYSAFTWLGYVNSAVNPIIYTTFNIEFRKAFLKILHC
Muscarinic acetylcholine receptor M1 (Homo sapiens), sequence (P11229 whole entry, looked up): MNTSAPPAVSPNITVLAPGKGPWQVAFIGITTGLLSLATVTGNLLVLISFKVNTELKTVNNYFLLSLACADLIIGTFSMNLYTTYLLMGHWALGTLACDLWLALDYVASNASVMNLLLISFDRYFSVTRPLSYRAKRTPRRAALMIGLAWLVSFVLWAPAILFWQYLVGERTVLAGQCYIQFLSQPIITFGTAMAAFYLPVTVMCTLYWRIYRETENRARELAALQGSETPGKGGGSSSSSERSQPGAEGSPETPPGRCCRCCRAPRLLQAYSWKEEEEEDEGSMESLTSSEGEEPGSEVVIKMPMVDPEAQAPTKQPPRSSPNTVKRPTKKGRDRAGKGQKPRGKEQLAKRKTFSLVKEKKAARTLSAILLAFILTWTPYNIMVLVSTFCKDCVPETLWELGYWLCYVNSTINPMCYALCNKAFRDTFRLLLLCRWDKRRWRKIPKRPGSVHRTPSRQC
KiSS-1 receptor (Homo sapiens), sequence (Q969F8 whole entry, looked up): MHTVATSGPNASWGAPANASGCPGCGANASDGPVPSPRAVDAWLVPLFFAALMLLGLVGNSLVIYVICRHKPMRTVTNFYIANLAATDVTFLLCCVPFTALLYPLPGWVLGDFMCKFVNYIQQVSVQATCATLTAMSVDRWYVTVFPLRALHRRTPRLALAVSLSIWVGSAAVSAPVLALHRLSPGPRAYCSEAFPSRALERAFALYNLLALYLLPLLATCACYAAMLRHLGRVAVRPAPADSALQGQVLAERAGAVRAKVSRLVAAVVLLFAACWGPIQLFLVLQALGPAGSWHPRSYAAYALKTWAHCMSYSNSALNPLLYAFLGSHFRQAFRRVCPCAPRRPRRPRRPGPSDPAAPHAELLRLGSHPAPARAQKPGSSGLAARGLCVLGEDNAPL
5-hydroxytryptamine receptor 2A (Homo sapiens), sequence (P28223 whole entry, looked up): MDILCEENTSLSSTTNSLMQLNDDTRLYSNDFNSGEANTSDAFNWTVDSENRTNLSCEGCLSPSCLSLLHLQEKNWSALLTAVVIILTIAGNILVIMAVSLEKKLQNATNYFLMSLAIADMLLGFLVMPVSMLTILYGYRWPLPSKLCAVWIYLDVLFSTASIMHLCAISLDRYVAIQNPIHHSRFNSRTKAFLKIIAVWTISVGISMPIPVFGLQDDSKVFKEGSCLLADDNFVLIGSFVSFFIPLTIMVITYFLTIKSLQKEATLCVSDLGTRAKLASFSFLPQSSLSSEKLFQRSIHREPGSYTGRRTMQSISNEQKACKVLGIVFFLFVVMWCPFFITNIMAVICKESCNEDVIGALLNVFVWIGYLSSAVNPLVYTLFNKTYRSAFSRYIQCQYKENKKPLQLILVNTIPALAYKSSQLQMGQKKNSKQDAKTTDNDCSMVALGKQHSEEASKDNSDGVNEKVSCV

Structure (SMILES)	Potency [1]	Potency [2]	Potency [3]	Potency [4]	Potency [5]	Potency [6]	Potency [7]	Potency [8]	Potency [9]	Potency [10]	Potency [11]	Potency [12]	Potency [13]	Potency [14]	Potency [15]	Potency [16]	Potency [17]
O=c1cc(O)c(Cl)c[nH]1	inactive	inactive	inactive	inactive	inactive	inactive	inactive	inactive	inactive	inactive	inactive	inactive	inactive	inactive	inactive	–	–
CC(C)=CCCC(C)CC(=O)O (stereo not drawn)	inactive	inactive	inactive	inactive	inactive	inactive	inactive	inactive	inactive	inactive	inactive	–	inactive	inactive	inactive	inactive	–
COC(=O)C(C)=O	inactive	inactive	inactive	inactive	inactive	inactive	inactive	inactive	–	inactive	inactive	inactive	inactive	inactive	inactive	inactive	–
c1ccc(Sc2ccccc2)cc1	inactive	68.6 µM (active)	inactive	inactive	inactive	–	inactive	inactive	inactive	inactive	inactive	inactive	inactive	inactive	inactive	inactive	–
O=C(c1ccccc1)C1CCC1	inactive	inactive	inactive	inactive	inactive	inactive	–	inactive	inactive	inactive	inactive	inactive	–	inactive	inactive	inactive	inactive
CC(C)(CO)[C@@H](O)C(=O)NCCCO	inactive	inactive	inactive	inactive	inactive	inactive	inactive	–	–	–	–	inactive	inactive	–	inactive	–	–
Cc1ncc([C@@H](CCCCCCc2ccc3c(n2)NCCC3)CC(=O)O)cn1	inactive	inactive	inactive	inactive	inactive	inactive	–	inactive	inactive	inactive	inactive	–	inactive	inactive	–	inactive	inactive
S=C([S-])NCCNC(=S)[S-].S=C([S-])NCCNC(=S)[S-].[Mn+2].[Zn+2]	inactive	inactive	inactive	inactive	inactive	inactive	inactive	inactive	inactive	inactive	inactive	–	inactive	inactive	–	inactive	–
CCCCC[Si](OCC)(OCC)OCC	inactive	inactive	inactive	inactive	inactive	inactive	inactive	inactive	inactive	inactive	–	inactive	inactive	inactive	inactive	inactive	–
